Data as given in PubChem BioAssay AID2405 (Southern Research Specialized Biocontainment Screening …, 2010).
Active and inactive are the calls of the source. No rule for the calls is given here.

Test: RSV cytopathic effect inhibition in HEp-2 – cell-based, probe candidates (AID 2405)
Settings: HEp-2 cells, stronger effect = higher value; at 100 µM unless noted

Maximum inhibition, inactive:
O=C(CSc1nc2ccccc2c(=O)n1-c1ccc(F)cc1)Nc1ccc2c(c1)CCC2 2.76%
COc1ccc(-c2csc(N(CCCN(C)C)C(=O)c3ccccc3F)n2)cc1 5.17%
O=c1c2cc(Br)ccc2nc2n1CC/C2=C/c1ccccc1 10.8%
COc1ccc(Cn2nc(C)cc2OC(=O)c2c(F)ccc(C)c2F)cc1 1.16% [at 50 µM]
CCN(CC)CCCNC(=S)N1CCN(c2nc(-c3ccc(F)cc3)cs2)CC1 0.61% [at 0.2 µM]
Cc1ccc2nc3n(c(=O)c2c1)CCC3 2%
Cc1cccc2nc3n(c(=O)c12)CCC3 1.49% [at 25 µM]
COc1ccc(-c2csc(N(C(=O)c3ccccc3Cl)C(C)C)n2)cc1 6.99% [at 25 µM]
COc1ccc(-c2csc(NC(=O)c3ccccc3Cl)n2)cc1 2.47% [at 12.5 µM]
CC1CC(C)CN(CCCNC(=O)c2cc3c(s2)-c2ccccc2OC3)C1 (configuration not stated) 1.49% [at 25 µM]
COc1ccc(-c2csc(NC(=O)c3ccc(Cl)cc3)n2)cc1 0.97% [at 25 µM]
OC1c2cc(Br)ccc2N=C2CCCCN21 (configuration not stated) 6.83%
OC1c2cc(Cl)cc(Cl)c2N=C2CCCN21 (configuration not stated) 4.35%
O=C(CSc1nc2cccc(F)c2c(=O)n1-c1ccccc1)Nc1ccc2c(c1)CCC2 20.4%
Cc1ccc2nc(SCC(=O)Nc3ccc4c(c3)CCC4)n(-c3ccccc3)c(=O)c2c1 47.5% [at 12.5 µM]
O=c1c2c(F)cccc2nc2n1CCC2 2.17% [at 0.39 µM]
Brc1ccc2c(c1)CN1CCCC1=N2 25.2% [at 50 µM]
Oc1ccccc1C(Nc1nccs1)c1ccc2cccnc2c1O (configuration not stated) 4.97% [at 12.5 µM]
OC1c2cc(I)ccc2N=C2CCCN21 (configuration not stated) 0.75% [at 50 µM]
O=C(CSc1nc2ccccc2c(=O)n1-c1ccccc1F)Nc1ccc2c(c1)CCC2 7.99% [at 12.5 µM]
CC(=O)Nc1ccc2nc3n(c(=O)c2c1)CCC3 1.57% [at 50 µM]
O=C(CSc1nc2ccccc2c(=O)n1-c1ccc(Cl)cc1)Nc1ccc2c(c1)CCC2 11.5% [at 25 µM]
CN(C)CCCNC(=S)N1CCN(c2nc(-c3ccccc3)cs2)CC1 5.31% [at 25 µM]
OC1c2c(F)cccc2N=C2CCCCN21 (configuration not stated) 1.55% [at 12.5 µM]
COc1ccc(-c2csc(N(CCCN(C)C)C(=O)c3ccccc3Cl)n2)cc1 0.91% [at 6.25 µM]
O=c1c2cc(I)ccc2nc2n1CCC2 5.94%
CC1CCN(CCCNC(=O)c2cc3c(s2)-c2ccccc2OC3)CC1 3.42% [at 50 µM]
